Compounds with a hit are over-represented: about 3% of the library has one in this group of screens.
12-LOX inh: ALOX12 (human) lipoxygenase inhibition; hit rate 1.1% among 580,000; Potency, µM (highest dose often 108 µM), without a hit: at the top dose activity change, negative = inhibition, usual class: inhibitors; purified 12hLO, xylenol orange hydroperoxide absorbance; active = well fitted inhibition curve with a large enough effect; inconclusive = small, poorly fitted or top-dose-only effect, or another doubt; inactive = no such curve, though single readings can be large or run the other way; also: potency is read from the fitted curve at half-maximal effect; % is scaled to controls: 0 for no effect and ±100 for the full control effect
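Purified human 12hLO (150 nM final) in 25 mM Hepes, 0.01% Triton X-100, pH 7.0 was preincubated 15 min at room temperature with compound. Then 40 uM arachidonic acid was added, 30 min. Hydroperoxide was read by Fe-XO absorbance ratio 573/405 nm.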
LDHA inh: LDHA (human) enzyme inhibition; P00338; purified LDHA, NADH/diaphorase-resazurin fluorescence; stronger effect = lower value; activity change, % (values are at about 110 or 230 µM); hit rate 0.15% among 480,000; AID 1347041; in the data active = activity change below about -30%; inconclusive = mostly about -25% to -30%;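 also: plate controls were DMSO wells for no effect and wells without enzyme for full effect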
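Human LDH5 at 2 nM final in Tris HCl pH 7.4 with 0.06 mM NADH and 0.2 mM pyruvate, reacted 5 minutes at room temperature. Remaining NADH coupled via diaphorase/resazurin; resorufin fluorescence read at 0 and 20 minutes, normalized to enzyme-free and DMSO wells.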
hERG WT inh: KCNH2 (human, wildtype) channel inhibition; hit rate 0.37% among 340,000; U2OS, BacMam KCNH2, thallium flux FluxOr; stronger effect = lower value; Q12809; activity change, % at 1.84 µM;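 active = maximum activity change below -70%; inconclusive = maximum activity change between -70% and -50%; inactive = maximum activity change above -50%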; also: % is scaled to controls: 0 for no effect and ±100 for the full control effect
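U2OS cells transduced with wild-type KCNH2 virus are loaded with FluxOr dye for 45 min, and thallium flux is measured in kinetic reads before and after stimulation buffer. Rate constants are normalized to DMSO controls.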
KCNH2 3.1 inh: KCNH2 3.1 (human) potassium channel inhibition; U2OS KCNH2 3.1, thallium flux FluxOr; stronger effect = lower value; activity change, % (tested at about 1.8 µM); AID 720553; hit rate 0.95% among 340,000;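 active = maximum activity change below -70%; inconclusive = maximum activity change from -70% to -50%; inactive = maximum activity change above -50%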;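 also: thallium influx rate constant from kinetic fluorescence after stimulation buffer; % is scaled to controls: 0 for no effect and ±100 for the full control effect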
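Thallium flux read-out: FluxOr dye with Red40 quencher in HBSS/HEPES, 45 min at RT. Rate constants from kinetic reads were normalized to positive and negative DMSO controls. Cells: U2OS virally expressing the 3.1 isoform.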
ClpP mod: qHTS Assay for Activators of ClpP; ATP-dependent Clp protease proteolytic subunit (Bacillus subtilis (strain 168)), P80244; purified B. subtilis ClpP, FRET peptide cleavage, 20 min; Potency, µM (top dose mostly 57.5 µM), without a hit: at the highest dose activity change, negative = active; hit rate 1.9% among 340,000; active = well fitted falling curve with a large enough effect; inconclusive = small, poorly fitted or top-dose-only effect; inactive = no such curve, though single readings can be large or run the other way; also: potency is read from the fitted curve at half-maximal effect; the source files actives as falling curves though it sought activators and does not explain the sign; nearly all actives have a fitted effect of over 65% in size
Target sequence (P80244 whole entry, looked up): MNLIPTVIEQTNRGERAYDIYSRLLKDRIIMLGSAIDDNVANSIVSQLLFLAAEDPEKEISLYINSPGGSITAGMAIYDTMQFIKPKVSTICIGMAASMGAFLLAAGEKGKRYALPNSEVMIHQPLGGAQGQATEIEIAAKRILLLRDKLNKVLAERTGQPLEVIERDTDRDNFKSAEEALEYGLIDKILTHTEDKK
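ClpP 10 microg/mL final, pH 8 Tris/KCl buffer with BSA, glycerol, Tween-20; compound pinned in; FRET-FV substrate; RT 20 min; Ex320/Em430; ΔFRET vs ADEP 5.8 microM, DMSO, no enzyme.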
Chronic BCR inh: chronic active BCR signaling inhibition; AID 493014; hit rate 0.05% among 340,000; Potency, µM (doses to about 46.1 µM), inactives show top-dose activity change, negative = inhibition, actives largely listed as inhibitors; ABC-DLBCL IkBa-CBG/CBR reporter, luminescence ratio, 4 h; active = well fitted inhibition curve with a large enough effect in the signal ratio, with a control signal flat, not every such curve was filed as active; inconclusive = small, poorly fitted or top-dose-only effect, or effect the other way, or a change in a side signal; the % refers to the signal ratio;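 also: potency is read from the fitted curve at half-maximal effect; plate controls were basal doxycycline-induced cells for no effect and cells given 10 µM MG132 for full effect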
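Compounds up to 46 uM were incubated four hours with TMD8 cells whose green CBG68 luciferase is fused to IkappaBalpha; red CBR luminescence normalised the signal, and concentration-effect curves were fitted to fusion, red and ratio data.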
Starred values were filed as active, the others as inactive.

Results for CC(=NNC(=S)N1CCCC1)c1ccccn1 ?
12-LOX inh: 18µM*; LDHA inh: 2; hERG WT inh: 0; KCNH2 3.1 inh: -9; ClpP mod: -7%

What do the screens show for `O=C(/N=C1\NC(=O)C(F)(C(F)(F)F)S1)NC1CCCCC1` (stereo not drawn)?
12-LOX inh: 10µM*; LDHA inh: -1; hERG WT inh: 6; KCNH2 3.1 inh: 0; ClpP mod: -4%; Chronic BCR inh: 2%

What do the screens show for `O=C(N/N=C/c1ccc2ncccc2c1)c1cc(-c2cccs2)nc2ccccc12`?
12-LOX inh: -17%; LDHA inh: -7; hERG WT inh: -9; KCNH2 3.1 inh: 3; ClpP mod: 3%; Chronic BCR inh: -11%

Results for Nc1c(S(=O)(=O)c2ccccc2)c2nc3ccccc3nc2n1Cc1ccco1 ?
12-LOX inh: inconclusive; LDHA inh: -12; hERG WT inh: -12; KCNH2 3.1 inh: 11; ClpP mod: 16µM*; Chronic BCR inh: inconclusive

Results for CN(C)c1ccc(N=Nc2ccccc2C(=O)OCC(=O)N2CCCC2)cc1 ?
12-LOX inh: -5%; LDHA inh: -3; hERG WT inh: -26; KCNH2 3.1 inh: -83*; ClpP mod: -2%; Chronic BCR inh: -6%

What do the screens show for `Cc1cccn2cc(CNC(=O)CC3CCCC3)nc12`?
12-LOX inh: 133%; LDHA inh: -5; hERG WT inh: 6; KCNH2 3.1 inh: 10; ClpP mod: 32µM*; Chronic BCR inh: inconclusive

How did COc1cccc(CN2CCC(C(=O)N3CCN(Cc4ccc5c(c4)OCO5)CC3)CC2)c1 do in these assays?
12-LOX inh: inconclusive; LDHA inh: -33*; hERG WT inh: 47; KCNH2 3.1 inh: 7; ClpP mod: -1%; Chronic BCR inh: -3%

What do the screens show for `COc1ccc(-c2ccc(C)cc2)cc1[C@H]1[C@H]2C=CC[C@@H](C)[C@@H]2C(=O)N1Cc1ccccc1`?
12-LOX inh: -2%; LDHA inh: -6; hERG WT inh: -16; KCNH2 3.1 inh: -13; ClpP mod: -3%; Chronic BCR inh: -1%

What do the screens show for `O=C(CCCSc1nc2ccccc2s1)Nc1ccc(F)c(F)c1F`?
12-LOX inh: inconclusive; LDHA inh: 14

Results for N#Cc1c(N2CCN(CC(=O)Nc3ccccc3)CC2)nc(-c2ccco2)c2c1CCC2 ?
12-LOX inh: -1%; LDHA inh: 0

Results for COc1ccc(NC(=O)CSc2nc(=O)n(CCN3CCOCC3)c3c2CCCC3)c(OC)c1 ?
12-LOX inh: 0%; LDHA inh: -4; hERG WT inh: 12; KCNH2 3.1 inh: -120*; ClpP mod: -1%; Chronic BCR inh: 14%

Results for CN(C)C(=O)c1ccc(NC(=O)COc2ccc(-c3ccc(Br)cc3)cc2)cc1 ?
12-LOX inh: inconclusive; LDHA inh: -2

What do the screens show for `CC(=O)Nc1cccc2cc(O)ccc12`?
12-LOX inh: -22%; LDHA inh: 21; hERG WT inh: -7; KCNH2 3.1 inh: 9

Results for Cc1ccc(CNC(=O)c2ccc(N3CCC4(CC3)CC(c3ccccc3)=NO4)c(NC(=O)c3ccccc3)c2)cc1 ?
12-LOX inh: -4%; LDHA inh: -8; hERG WT inh: -6; KCNH2 3.1 inh: 0; ClpP mod: inconclusive; Chronic BCR inh: -6%

What do the screens show for `CC1=C(C#N)C(c2ccc(O)cc2)C2=C(CC(C)(C)CC2=O)N1` (stereo not drawn)?
12-LOX inh: -7%; LDHA inh: -5; hERG WT inh: -1; KCNH2 3.1 inh: 14; ClpP mod: -28%; Chronic BCR inh: 4%

Results for O=C(O)C/C(=C/c1cccc(Br)c1)c1nc2ccccc2s1 ?
12-LOX inh: 28µM*; LDHA inh: -2

What do the screens show for `Cc1cc2c(c(=O)n1CCN(C)C)C(c1ccc(Cl)cc1Cl)C(C#N)=C(N)O2` (stereo not drawn)?
12-LOX inh: 56µM*; LDHA inh: 15

How did Cc1ccc(C)c2[nH]c(=O)c(C(c3nnnn3CCc3ccccc3)N3CCOCC3)cc12 (stereo not drawn) do in these assays?
12-LOX inh: 12%; LDHA inh: -2; hERG WT inh: -3; KCNH2 3.1 inh: 9; ClpP mod: 28µM*; Chronic BCR inh: 0%

Results for Cc1ccc(N2C(=O)N(CC(=O)Nc3ccccc3C(F)(F)F)C(=O)C2C)cc1 (stereo not drawn) ?
12-LOX inh: -5%; LDHA inh: -3; hERG WT inh: -2; KCNH2 3.1 inh: 10; ClpP mod: 16µM*; Chronic BCR inh: 1%

Screens from PubChem BioAssay.
